PubChem BioAssay AID485349 (National Center for Advancing Translational Sciences (NCATS), 2010)
Out of some 320,000 compounds screened, about 620 (0.19%) were called active. The call rests on the fitted dose curve; in most records, active means well fitted activation curve with a large enough effect; inconclusive means small, poorly fitted or top-dose-only effect; inactive means no such curve, though single readings can be large or run the other way. This excerpt belongs to a sample that is enriched for actives.

Assay: qHTS Assay for Identifying a Potential Treatment of Ataxia-Telangiectasia; further: nearly all actives have a fitted effect of over 45% in size; on activation: % of control where 0% means no effect
Conditions: F2112 A-T fibroblasts, KAP-1 phosphorylation AlphaLISA, neocarzinostatin DNA damage 30 min before lysis; series mostly up to 57.5 µM; activation: at the top concentration
Outline: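 hTERT-immortalized A-T patient fibroblasts (F2112), 500 cells/well in OPTI-MEM, 1% FBS, got compounds for 60 min, then NCS for 30 min at 37C. Lysates were then assayed for phospho-KAP-1 by AlphaLISA (anti-pKAP1 donor, anti-KAP1 acceptor beads), 6 hr at 25C.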
Potency means the concentration at half of the fitted maximal effect.

| SMILES | activation | Potency |
| --- | --- | --- |
| CC1CCCN(C(=O)c2ccc3c(c2)C(=O)N(CCC2=CCCCC2)C3=O)C1 (stereo unspecified) | -18.6% (inactive) | – |
| O=C(OCCN=C1NS(=O)(=O)c2ccccc21)c1cccc([N+](=O)[O-])c1 | 0.583% (inactive) | – |
| Cc1c(N=Nc2ccc(N(C)C)cc2)c(=O)n(-c2ccccc2)n1C | -13% (inactive) | – |
| Cc1cccc(-n2c(SCC(=O)Nc3cccc(S(=O)(=O)NC4=NCCCCC4)c3)nc3ccccc3c2=O)c1C | 5.49% (inactive) | – |
| O=C(CNCc1cccs1)Nc1cc(S(=O)(=O)N2CCCC2)ccc1Cl | – | 3.16 µM (active) |
| O=S(=O)(NC1CCN(S(=O)(=O)c2ccc3c(c2)OCCO3)CC1)c1c(F)cccc1F | -5% (inactive) | – |
| CCOC(=O)N1CCC(Nc2c(NCCCN3CCN(CC)CC3)c(=O)c2=O)CC1 | 0.0532% (inactive) | – |
| C/C=C\C=C\C(=O)N1CC2(CC(c3cccc(NC(=O)/C(C)=C\C)c3)=NO2)C[C@H]1C(N)=O (stereo partly specified) | – | 25.1 µM (active) |
| C/C=C(/C)C(=O)Nc1cccc(C2=NOC3(C2)C[C@@H](C(N)=O)N(C(=O)C2(C)CC2)C3)c1 (stereo partly specified) | 32.3% (inactive) | – |
| C#CCOCCOCCOCCNc1nc(N2CCN(C(=O)[C@H](CCC(=O)O)n3cc(C(N)CO)nn3)CC2)nc(N2CCN(C(=O)[C@H](CCCCN)n3cc(C(N)CC(C)C)nn3)CC2)n1 (stereo partly specified) | – | 31.6 µM (active) |
| COc1ccnc2c1c(=O)n(Cc1cccc(F)c1)c(=O)n2C | 3.98% (inactive) | – |
| C#CCOCCOCCOCCNc1nc(N2CCN(C(=O)[C@H](CCC(=O)O)n3cc(C(N)CO)nn3)CC2)nc(N2CCN(C(=O)[C@H](CCCCN)n3cc(C(N)[C@H](C)CC)nn3)CC2)n1 (stereo partly specified) | -9.68% (inactive) | – |
| CCOC(=O)C1=CN(Cc2ccc(Br)cc2)S(=O)(=O)NC1C (stereo unspecified) | -9.89% (inactive) | – |
| O=c1o[nH]c(-c2ccccc2)c1N=Nc1c(F)cccc1Cl | -14.2% (inactive) | – |
| CC(C)Cc1ccc(S(=O)(=O)N2CCN(C(=O)c3ccco3)CC2)cc1 | 6.31% (inactive) | – |
| COCCn1c(C)cc(C(=O)COC(=O)/C=C/c2cccc(OC)c2)c1C | -1.3% (inactive) | – |
| O=C(Nc1ccccc1)N1CCC(C(=O)N2CCN(Cc3ccccc3)CC2)CC1 | -5.34% (inactive) | – |
| O=C(Nc1ccccc1C(=O)N1CCCCC1)c1ccco1 | 8.96% (inactive) | – |
| CCCS(=O)(=O)Nc1ccc(-c2cn3c(n2)SCC3)cc1 | 3.25% (inactive) | – |
| COc1ccc(N2CCC(CNC(=S)Nc3c(C)cccc3C)C2)cc1 (stereo unspecified) | – | 17.8 µM (active) |
| O=C(Nc1cccc2c1N(C(=O)c1ccco1)CCC2)c1ccco1 | – | 35.5 µM (active) |
| CC(=O)Oc1ccccc1C1=NN(C(C)=O)C(c2ccccc2)C1 (stereo unspecified) | -4.03% (inactive) | – |
| O=C(NCCc1csc(-c2ccccc2)n1)c1ccccc1F | – | 22.4 µM (active) |
| CC/C=C/C(=O)N1CC2(CC(c3cccc(NC(=O)CC)c3)=NO2)C[C@H]1C(N)=O (stereo partly specified) | 0% (inactive) | – |
| CCOC(=O)N1CCC(Nc2c(NCCCN3CCN(c4ccc(OC)cc4)CC3)c(=O)c2=O)CC1 | – | 11.2 µM (active) |
| COC(=O)c1ccc(C2C(Oc3ccccc3C)C(=O)N2CCc2ccc(OC)c(OC)c2)cc1 (stereo unspecified) | 26.3% (inactive) | – |

| SMILES | activation | Potency |
| --- | --- | --- |
| CCCCCCCCCCCCN1C(=O)CSC1c1cccnc1 (stereo unspecified) | 8.52% (inactive) | – |
| CC(=O)c1nc2ccccc2n1Cc1ccccc1 | 2.27% (inactive) | – |
| O=C(NCCC(=O)N1O[C@@H]2C=C[C@H]1C2)OCC1c2ccccc2-c2ccccc21 | -1.69% [at 11.5 µM] (inactive) | – |
| CN(C)CCCNC(=O)c1cc(C(=O)Cc2ccc(Cl)cc2)c[nH]1 | -3.26% (inactive) | – |
| CCN(CC)C(=O)[C@H]1C[C@H](CC(=O)NCC23CC4CC(CC(C4)C2)C3)C(=O)N2CCc3c([nH]c4cc(CCC(=O)N(C)C)ccc34)[C@]12C | 5.14% [at 11.5 µM] (inactive) | – |
| COc1ccc(N(CC(=O)Nc2ccc(C)cc2C)S(=O)(=O)c2ccccc2[N+](=O)[O-])c(OC)c1 | 2.47% [at 11.5 µM] (inactive) | – |
| CCN(CC)P(=O)(Nc1ccc(SC(F)F)cc1)c1ccc(N(C)C)cc1NC(=O)c1ccco1 (stereo unspecified) | 1.66% (inactive) | – |
| C[C@@H]1CN([C@@H](C)CO)C(=O)c2cc(NC(=O)C3CC3)ccc2O[C@H]1CN(C)C | 8.61% (inactive) | – |
| O=C(NCc1cccs1)C1CCN(S(=O)(=O)c2ccc(Cl)cc2)CC1 | 6.91% (inactive) | – |
| O=C(Nc1ccccc1N1CCN(C(=O)c2ccccc2)CC1)c1ccco1 | 7.67% (inactive) | – |
| O=S(=O)(NCCc1csc(-c2ccccc2)n1)c1cccnc1 | -3.45% (inactive) | – |
| C#CCOCCOCCOCCNc1nc(N2CCN(C(=O)[C@H](CO)n3cc([C@@H](N)C(C)C)nn3)CC2)nc(N2CCN(C(=O)[C@H](CCC(=O)O)n3cc([C@@H](N)[C@H](C)CC)nn3)CC2)n1 | 19.6% (inactive) | – |
| O=C(NCC1CCCO1)/C(=C\c1ccco1)NC(=O)c1ccccc1 (stereo unspecified) | 20.5% (inactive) | – |
| Cn1c2cc(B(O)O)sc2c2cnn(Cc3ccccc3F)c(=O)c21 | -5.04% (inactive) | – |
| COc1ccc(NC(=S)NCCN2CCC(C)CC2)cc1 | 0.379% (inactive) | – |
| CSc1nnc(C2CCCN(CC(=O)Nc3ccccc3N3CCOCC3)C2)n1C(C)C (stereo unspecified) | -1.38% (inactive) | – |
| CS(=O)(=O)c1ccc(Cl)c(NC(=O)COC(=O)c2cccc(S(=O)(=O)N3CCCC3)c2)c1 | -0.484% (inactive) | – |
| CCOC(=O)C1=C(C)N(C[C@@H]2CC[C@@H](Cc3ccc(-c4ccccc4)cc3)O2)C(=O)NC1c1ccc([N+](=O)[O-])cc1 (stereo partly specified) | 2.54% (inactive) | – |
| CCOC(=O)N1CCC(Nc2c(NCCN3CCN(c4cccc(Cl)c4)CC3)c(=O)c2=O)CC1 | 7.77% (inactive) | – |
| COc1ccc(C(C)NC(=S)NC2CCCCC2)cc1OC (stereo unspecified) | 7.74% (inactive) | – |
| Cc1ccc(S(=O)(=O)N2CCN(C)CC2)cc1C(=O)NC1CCCCC1 | 1.7% (inactive) | – |
| COc1ccc2[nH]c3c(c2c1)CCN1C(=O)C(CC(=O)NCCc2ccccn2)C[C@H](C(=O)N2CCOCC2)[C@@]31C (stereo partly specified) | 10.7% (inactive) | – |
| CCOc1ccc(N(CC(=O)Nc2ccccc2F)S(=O)(=O)c2c(C)[nH]c(=O)[nH]c2=O)cc1 | -6.74% (inactive) | – |
| CCCCn1nnnc1NCc1cc(OC)c(OC)c(OC)c1 | 3.86% (inactive) | – |
| CC(C)(C)c1cc2cccnc2n1Cc1ccccc1 | – | 20 µM (active) |
| CC[C@]12c3[nH]c4ccc(Cl)cc4c3CCN1C(=O)[C@@H](CC(=O)NCCN1CCOCC1)C[C@@H]2C(=O)N1CCN(C(=O)C2CC2)CC1 | -2.31% (inactive) | – |

| SMILES | activation | Potency |
| --- | --- | --- |
| COc1ccc(-c2nc(CCNC(=O)c3ccc(Br)o3)cs2)cc1 | 11.6% (inactive) | – |
| CNC(=S)N1N=C(c2ccccc2)CC1c1ccc(Br)cc1 (stereo unspecified) | -12.5% (inactive) | – |
| O=C(O)c1[nH]c2ccccc2c1C(c1cccc(O)c1)c1c(C(=O)O)[nH]c2ccccc12 | -5.26% (inactive) | – |
| O=C(NCc1ccco1)/C(=C/c1ccco1)NC(=O)c1ccccc1 | -8.8% (inactive) | – |
| Cc1cc(C(C)(C)C)n2nc(C)c(-c3ccccc3)c2n1 | 27.3% (inactive) | – |
| Fc1ccc(CNCc2ccc(Br)cc2)cc1 | 17.2% (inactive) | – |
| O=C(c1ccccc1)N1N=C(c2ccccc2O)CC1c1ccc(Br)cc1 (stereo unspecified) | – | 17.8 µM (active) |
| Cc1ccc(C(=O)N/C(=C\c2ccco2)C(=O)NC2CCS(=O)(=O)C2)cc1 (stereo unspecified) | – | 10 µM (active) |
| Cc1cccc(CN2CCN(Cc3cnn(-c4ccccc4F)c3)CC2CCO)n1 (stereo unspecified) | 11.2% (inactive) | – |
| COc1ccc(NC(=S)NCC2CCN(c3ccc(OC)cc3)C2)cc1 (stereo unspecified) | -10.3% (inactive) | – |
| CC(C)(C)[Si](OCC[C@@H]1C[C@@]1(C)[C@@H](NP(=O)(c1ccccc1)c1ccccc1)c1ccccc1)(c1ccccc1)c1ccccc1 | 0.777% (inactive) | – |
| O=P(O)(CN1CCCCC1)CN1CCCCC1 | 6.95% (inactive) | – |
| O=C1CCCN1C(=O)COc1ccc([N+](=O)[O-])cc1 | -6.5% (inactive) | – |
| CS/C(=C\[N+](=O)[O-])Nc1ccc(C)cc1 | -0.888% (inactive) | – |
| COc1ccc(OCc2nnc3n2N=C(c2ccccc2)C(CC(=O)O)S3)cc1 (stereo unspecified) | -6.02% (inactive) | – |
| Cc1ccc(CNC(=O)Cc2cn(C)c3ccccc23)cc1 | 12.3% (inactive) | – |
| CC(=O)C1=C(O)C(=O)N(c2ccc(S(N)(=O)=O)cc2)C1c1ccccc1F (stereo unspecified) | -0.685% (inactive) | – |
| N=c1ccn(CC(=O)NC(N)=O)c2ccccc12 | 6.18% (inactive) | – |
| CCN(C(=O)COC(=O)c1c(C)nn(-c2ccccc2)c1Cl)c1c(N)n(Cc2ccccc2)c(=O)[nH]c1=O | -3.48% (inactive) | – |
| CC(C)(C)c1cc2cccnc2n1Cc1cccc(F)c1 | – | 28.2 µM (active) |
| Nc1cc(N)nc(SCc2cccc(F)c2)n1 | 24.3% (inactive) | – |
| CCCCNC(=O)C(C)N(CCN(C)C)C(=O)CCCCCN1C(=O)NC(c2ccc(Cl)cc2)C(C(=O)OCc2ccccc2)=C1C (stereo unspecified) | 8.98% (inactive) | – |
| O=C(NCC1CCCO1)c1ccc(S(=O)(=O)Nc2ccc(F)cc2)cc1 (stereo unspecified) | 0.226% (inactive) | – |
| O=C(COC(=O)Cn1cnc2ccccc2c1=O)NCc1ccccc1Cl | -0.0324% (inactive) | – |
